Screens as filed in PubChem BioAssay.
dFosB act-1: enhances mouse delta FosB homodimer DNA binding | P13346 | purified delta FosB, TAMRA-CDK5 oligo fluorescence polarization; percent of positive-control signal above neutral wells | activation, % at 25 µM | 340,000 compounds, 0.99% hits | AID 493131;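 active = mean activation above about 17%, with every replicate also reaching it, limit read from the data, passing the limit was not always enough; inconclusive = only one of the two conditions met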
B2AR ag: agonists of human beta-2 adrenergic receptor inducing internalization | P07550 | 340,000 compounds, 0.43% hits | response, % (test concentration not listed) | Am2.2-beta2AR cells, FAP receptor internalization, flow cytometry;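 active = response above a set limit, near 3 SD of response in nonfluorescent compounds, cut at about 42% in these data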
Target sequence (P07550 whole entry, looked up): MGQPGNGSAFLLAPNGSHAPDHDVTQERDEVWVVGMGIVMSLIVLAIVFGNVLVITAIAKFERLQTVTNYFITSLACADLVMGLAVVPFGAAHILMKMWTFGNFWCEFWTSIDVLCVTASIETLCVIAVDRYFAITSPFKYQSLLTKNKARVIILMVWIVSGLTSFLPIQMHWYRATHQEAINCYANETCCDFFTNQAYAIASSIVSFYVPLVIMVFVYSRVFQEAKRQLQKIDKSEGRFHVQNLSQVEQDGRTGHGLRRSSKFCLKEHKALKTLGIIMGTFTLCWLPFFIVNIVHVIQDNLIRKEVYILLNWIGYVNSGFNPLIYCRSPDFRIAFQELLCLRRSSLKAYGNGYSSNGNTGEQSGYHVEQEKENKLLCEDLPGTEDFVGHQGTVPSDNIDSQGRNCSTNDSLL
Bfl-1 A1 inh: inhibitors of the anti-apoptotic protein A1, read as caspase activation; MEF A1-2A-BIM cells, Caspase-Glo 3/7 luminescence, 3 h; percent of clofoctol response, vehicle zero; caspase activation, % (concentration not given with the values); 330,000 compounds, 0.066% hits; AID 2462;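 active = over half of replicate activation scores above 10%, or exactly half above 10 with the replicate mean above 10; inconclusive = replicate mean below 10 yet half the replicates above 10; inactive = over half of replicates below 10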
Dyrk1A ADPGlo: blocks rat Dyrk1A kinase activity; Q63470; ADP-Glo luminescence, NFATc1 peptide; inhibition, % at 12.5 µM; 310,000 compounds, 0.43% hits; in the data active = inhibition above about 50%;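 note: plate controls were vehicle with enzyme for no effect and no enzyme for full effect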
dFosB act-2: activators of mouse delta FosB homodimer DNA binding | purified delta FosB, TAMRA-CDK5 oligo fluorescence polarization; normalised: neutral wells 0, positive control 100 | activation, % at 24.9 µM | 2,400 tested, under 10 active | shares compounds with dFosB act-1 | AID 588690;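 active = highest replicate activation at or above 34% and every replicate reaching that threshold; inconclusive = meets only one of the two criteria; inactive = meets neither criterion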;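 note: higher polarization means more probe DNA bound by delta FosB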
* marks the source's active call; other numbers are inactive results; ? = inconclusive; . = no result shown. An excerpt weighted towards active compounds, which were near 1.6% of everything screened.

SMILES	dFosB act-1	B2AR ag	Bfl-1 A1 inh	Dyrk1A ADPGlo	others
O=C(Cc1ccccc1)N/N=C/c1ccc2cccc(O)c2n1	-15	4	1	0
COc1ccc(CC(=O)OCC(=O)Nc2ccc(C(=O)Nc3ccc(OC)cc3)cc2)cc1	22*	-6	0	-5	dFosB act-2=6
CC(NC(=O)COC(=O)CCC(=O)c1ccc(F)cc1)c1ccccc1 (stereo not drawn)	-4	-3	0	4
COc1cccc(-c2cc(C(=O)N3CCN(S(=O)(=O)c4ccc(Br)cc4)CC3)[nH]n2)c1	75*	12	1	-3	dFosB act-2=5
COc1cc(OC)c(-c2nc(-c3ccncc3)no2)cc1OC	21*	7	0	.	dFosB act-2=6
NS(=O)(=O)c1ccc(NC(=O)c2ccc3c(c2)CCN3S(=O)(=O)c2ccccc2)cc1	32*	13	1	0	dFosB act-2=1
O=c1[nH]c(CSc2nc3ccccc3s2)nc2ccccc12	-7	0	-1	-6
Cc1ccc(-c2nnc(SCC(=O)Nc3sc(C)c(C)c3C#N)n2C)cc1	100*	-9	0	16	dFosB act-2=2
Cc1ccc(N2C(=O)C3C(c4ccccc4)N4CCCN4C3(C)C2=O)cc1 (stereo not drawn)	-5	44*	0	4
Cc1ccc(NC(=O)Cn2nnc(C(=O)Nc3ccc(C)c(C)c3)c2N)cc1	120*	2	2	0	dFosB act-2=-6
Cc1cc(N/N=C/c2ccccc2Cl)nc(NCc2ccccc2)n1	51*	4	-1	-7	dFosB act-2=4
CC(SC(C)C(=O)NN=Cc1cccc(F)c1)C(=O)NN=Cc1cccc(F)c1 (stereo not drawn)	28*	2	.	-3	dFosB act-2=1
CC(C)c1ccc2[nH]c3nc(SCC(=O)NC4CC4)nnc3c2c1	30*	0	-1	2	dFosB act-2=0
COC(=O)[C@H](Cc1c[nH]c2ccccc12)NC(=O)CCCc1c[nH]c2ccccc12	-16	5	0	-4
Cc1ccc(Cn2c(=O)n(CCC(=O)NCc3ccc4c(c3)OCO4)c(=O)c3ccccc32)cc1	28*	-7	-1	10	dFosB act-2=3
CC(C)(C)C(=O)N1CCN(CCN2C(=O)c3cccc4cccc(c34)C2=O)CC1	0	0	-1	.
COc1ccc2c(c1OC)CN1CCc3cc4c(cc3[C@@H]1[C@@H]2O)OCO4	9	-8	0	-5
CC(=O)Nc1cccc(C(=O)OCC(=O)NNC(=O)c2cccs2)c1	-8	-6	0	4
Nc1nc(SCC(=O)Nc2ccc(C(F)(F)F)cc2)[nH]c(=O)c1NC(=O)c1ccc(F)c(F)c1	50*	0	0	-5	dFosB act-2=-1
CCOC(=O)N1C(=O)NC(=O)C1c1ccc(Cl)cc1 (stereo not drawn)	-3	-10	.	.
CCOc1ccc(CCN2C(=S)N([C@@H](CC(C)C)CN3CCCC3CN3C(=S)NC[C@@H]3Cc3ccc(O)cc3)C[C@@H]2CC(C)C)cc1 (stereo partly drawn)	26*	-11	.	.	dFosB act-2=5
NS(=O)(=O)c1ccc(C(=O)Nc2ccc(-c3nc4cccnc4s3)cc2)cc1	43*	5	0	-3	dFosB act-2=6
CN(C)C=Nc1ncc2c3ccccc3n(CCN(C)C)c2c1C#N	33*	-2	0	17	dFosB act-2=-3
CC(=O)Nc1ccc(NC(=O)CSc2nc3c([nH]c4ccccc43)c(=O)n2-c2ccccc2F)cc1	22*	4	1	6	dFosB act-2=1
O=C(CCn1c(=S)[nH]c2cc3c(cc2c1=O)OCO3)NCc1cccc(Cl)c1	21*	0	0	-1	dFosB act-2=-1
SMILES	dFosB act-1	B2AR ag	Bfl-1 A1 inh	Dyrk1A ADPGlo	others
C[C@H](NC(=O)Cc1ccccc1)C(=O)N1CCC2(CC1)NCCc1[nH]cnc12	0	3	0	6
Cc1cn(-c2cc(C(=O)Nc3ccc(C)c(NC(=O)N4CCNC4=O)c3)cc(C(F)(F)F)c2)cn1	56*	-5	?	1	dFosB act-2=-2
CCOP(=O)(OCC)/C(C#N)=C/c1ccc([N+](=O)[O-])cc1	1	-68	0	2
Cc1ccc(Nc2nc(N)c([N+](=O)[O-])c(NCc3ccccc3)n2)cc1	47*	-2	1	4	dFosB act-2=0
O=C(Nc1ccccc1)OC1CCC2CC1CCC2OC(=O)Nc1ccccc1 (stereo not drawn)	-6	23	0	1
CCn1c2ccccc2c2cc(NC(=O)COC(=O)c3ccc(O)cc3)ccc21	15	9	0	8
COc1ccc(-n2c(SCC(=O)Nc3ccccc3C)nc(O)c(Cc3ccccc3)c2=O)cc1	-5	9	-1	-3
O=c1[nH]c(/C(Cl)=C/c2cc(Cl)ccc2O)nc2cc(Cl)ccc12	31*	5	0	1	dFosB act-2=-1
Cc1cccc(NC(=O)COC(=O)c2cc(C)oc2C)c1	3	1	?	1
COc1cc(-c2ccc3c(=O)c4ccccc4n(C)c3c2)cc(OC)c1OC	35*	7	0	2	dFosB act-2=4
O=C(Nc1ccccc1Cl)N(Cc1nc2ccccc2c(=O)[nH]1)Cc1cccs1	33*	-11	0	-5	dFosB act-2=1
O=C(N/N=C/c1coc2ccccc2c1=O)c1ccccc1	-2	15	1	4
CCCCCN(C(=O)CCC(=O)OCC(=O)N1CCCCC1C)c1c(N)n(CCCC)c(=O)[nH]c1=O (stereo not drawn)	-8	-4	0	-1
COc1ccc(-c2csc(NC(=O)c3cccc(N4C(=O)CCC4=O)c3)n2)cc1C	-6	4	0	-6
NC(=O)Cn1cnc2c(nnn2-c2cccc(Cl)c2)c1=O	-1	-1	0	-2
COc1ccc(OC)c2sc(NC(=O)c3cccc(N4C(=O)CCC4=O)c3)nc12	67*	7	0	2	dFosB act-2=2
CC(C)CN(C(=O)COC(=O)c1ccc(Br)cc1)c1c(N)n(Cc2ccccc2)c(=O)[nH]c1=O	51*	-4	1	12	dFosB act-2=-1
Cc1cc(C)c2sc(N(CCCN(C)C)C(=O)CN3C(=O)c4ccccc4C3=O)nc2c1	31*	-3	0	-2	dFosB act-2=-15
COc1ccc(NC(=O)Cn2nnc(C(=O)NCc3ccccc3)c2N)cc1Cl	14	-2	0	-1
Cn1cnc(S(=O)(=O)Nc2ccc(OC(F)F)cc2)c1	-1	-1	0	0
N#C/C(=C\c1c[nH]c2ccccc12)C(=O)Nc1ncc(Cc2ccc(Cl)cc2Cl)s1	31*	0	1	0	dFosB act-2=1
Fc1ccc(-c2csc(-c3cccnc3)n2)cc1F	5	0	-1	4
CCOC(=O)CN1C(=O)/C(=C2\SC(=S)N(NC(=O)c3cccnc3)C2=O)c2ccccc21	1	2	0	.
O=S(=O)(c1cnc[nH]1)N1CCc2ccccc21	20*	-370	1	0	dFosB act-2=2
O=C(COC(=O)c1cc(=O)[nH]c2ccccc12)Nc1nc(-c2ccccc2)cs1	55*	9	-3	12	dFosB act-2=4
SMILES	dFosB act-1	B2AR ag	Bfl-1 A1 inh	Dyrk1A ADPGlo	others
Cc1ccc(C)c(NC(=O)c2ccccc2NS(=O)(=O)c2cc([N+](=O)[O-])ccc2C)c1	27*	17	0	1	dFosB act-2=6
COc1ccc2nc(NC(=O)Nc3cccc4ccccc34)sc2c1	57*	4	0	-5	dFosB act-2=1
CN(C)C(CNC(=O)CSc1nc2sc3c(c2c(=O)n1C)CCCC3)c1ccccc1 (stereo not drawn)	-9	10	0	6
O=C(Nc1nc2ccccc2[nH]1)c1ccc([N+](=O)[O-])cc1	4	-10	-1	-4
COC(=O)[C@@]1(Cc2ccc(OC)cc2)[C@@H]2C(=CC(=O)[C@H]2CC(=O)C(=O)N(C)C)CN1C(=O)c1ccccc1	.	.	0	.
COc1cc(NC(=O)c2n[nH]c(=O)c3ccccc23)cc(OC)c1	10	-2	-3	-9
